Compound activity: PubChem, National Center for Advancing Translational Sciences (NCATS)
Only some compounds are listed: those with a hit (about 19% of all), similar ones and a draw of the others.
ELG1 DNA repair = ELG1-dependent DNA repair inhibition. HEK293T ELG1-luciferase reporter, luminescence, 16 h; DNA damage induced by 5-fluorouridine. 330,000 compounds, 2.3% hits. Potency, µM (top dose mostly 46.1 µM), for the others: top-dose activity change, negative = inhibition, hits mostly inhibitors; note: potency is the fitted concentration of half-maximal effect; nearly all actives have a fitted effect of over 55% in size
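5-Fluorouridine DNA damage + compound/DMSO, 2,000 cells/well, 16 h, 37 °C/5% CO2. ONE-Glo, 30 min RT, luminescence. Readout = decrease in reporter signal.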
Giardia killer = kills Giardia lamblia; Giardia lamblia trophozoite viability; activity change, % at 7.66 µM, hits read low; 340,000 compounds, 0.15% hits; in the data active = activity change below about -80%; inconclusive = between about -30% and that limit;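 note: parasites exposed to compound for two days anaerobically before the ATP read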
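Giardia lamblia trophozoites (100 cells/well) were incubated with compounds for 48 h at 37 deg C under anaerobic conditions. Viability was read as ATP content by one-step luminescence after 15-30 min at room temperature.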
TDP1 cell noCPT = qHTS for Inhibitors of human tyrosyl-DNA phosphodiesterase 1 (TDP1): qHTS in cells in absence of CPT; DT40 Tdp1-/- hTDP1 cells, no CPT, ATP luminescence, 48 h; Potency, µM (highest dose often 46.2 µM), without a hit: at the highest dose activity change, negative = growth inhibition, hits mostly inhibitors; 420,000 compounds, 15% hits; note: potency is the fitted concentration of half-maximal effect; nearly all actives have a fitted effect of over 55% in size
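Stably hTDP1-transfected Tdp1-null chicken DT40 cells were treated with library compounds minus camptothecin and grown for at least 48 hr at 37 °C, after which cellular ATP was quantified by luminescence.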
IL-1B inflam inh = inhibitors of inflammasome signaling (IL-1 beta secretion). THP-1 LPS/ATP IL-1B secretion, AlphaLISA, 16 h; stronger effect = lower value. activity change, % at 57.5 µM. 360,000 compounds, 4.7% hits. AID 743279; in the data active = activity change below about -50%; inconclusive = mostly about -30% to -49%
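Secreted IL-1B measured by AlphaLISA bead assay after 16 h compound exposure of THP-1 cells; compounds (final up to 57.5 uM) added 1 h before LPS (250 ng/mL) and ATP (1.25 mM) stimulation; lower signal means less secretion.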
TDP1 block = inhibitors of human tyrosyl-DNA phosphodiesterase TDP1; Q9NUW8; recombinant TDP1, AlphaScreen DNA substrate cleavage; Potency, µM (top dose mostly 130 µM), for inactives: at the highest dose activity change, negative = inhibition, hits mostly inhibitors; 350,000 compounds, 0.28% hits; note: potency is the fitted concentration of half-maximal effect; nearly all actives have a fitted effect of over 40% in size
Target sequence (Q9NUW8 whole entry, looked up): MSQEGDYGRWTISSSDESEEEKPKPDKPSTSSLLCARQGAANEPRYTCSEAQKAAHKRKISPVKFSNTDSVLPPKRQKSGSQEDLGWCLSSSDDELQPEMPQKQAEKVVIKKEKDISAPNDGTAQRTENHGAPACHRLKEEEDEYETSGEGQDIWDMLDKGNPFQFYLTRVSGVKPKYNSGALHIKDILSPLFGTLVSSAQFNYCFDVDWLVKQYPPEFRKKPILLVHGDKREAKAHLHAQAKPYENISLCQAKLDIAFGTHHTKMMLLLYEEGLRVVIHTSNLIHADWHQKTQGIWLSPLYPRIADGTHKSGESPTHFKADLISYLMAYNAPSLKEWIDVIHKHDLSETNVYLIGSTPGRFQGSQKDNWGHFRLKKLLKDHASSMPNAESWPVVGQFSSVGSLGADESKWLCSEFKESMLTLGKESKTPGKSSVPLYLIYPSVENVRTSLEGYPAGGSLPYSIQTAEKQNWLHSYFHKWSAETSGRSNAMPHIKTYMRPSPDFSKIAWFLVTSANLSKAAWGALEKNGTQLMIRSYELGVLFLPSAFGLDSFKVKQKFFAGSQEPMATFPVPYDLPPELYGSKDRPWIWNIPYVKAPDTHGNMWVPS
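Enzyme-compound mixtures sat 15 min at room temperature, followed by a 5 min reaction with 15 nM final substrate and 10 min with AlphaScreen beads. Recombinant human Tdp1 was used at 1 nM final.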
DT40 TDP1 CPT = growth inhibition of DT40 Tdp1-/-;hTDP1 cells with camptothecin (screen for TDP1 inhibitors). chicken DT40 Tdp1-/-;hTDP1 cells + 20 nM CPT, ATP luminescence, 48 h. Potency, µM (doses to about 46.2 µM), for the others: at the top dose activity change, negative = growth inhibition, most hits filed as inhibitors. 420,000 compounds, 12% hits; note: potency is the fitted concentration of half-maximal effect; nearly all actives have a fitted effect of over 55% in size
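Chicken DT40 Tdp1-/- cells stably complemented with human TDP1 were seeded at 400 cells/well in medium containing 20 nM camptothecin, exposed to pin-transferred compounds, and grown at 37 °C for at least 48 hr. Viability was read as ATP luminescence.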
The depositor's hits bear a star; ? = inconclusive; . = not tested or not shown; [ ] = remark or other dose. Unless noted, calls come from the whole dose curve; as a rule, active = well fitted curve in the direction sought with a large enough effect; inconclusive = small, poorly fitted or top-dose-only effect, or another doubt; inactive = no such curve, though single readings can be large; an effect the other way counts as inactive or inconclusive. % is set by controls: 0 for no effect and ±100 for the full control effect.

SMILES	ELG1 DNA repair	Giardia killer	TDP1 cell noCPT	IL-1B inflam inh	TDP1 block	DT40 TDP1 CPT
Cc1nc(N2CCN(S(=O)(=O)c3ccccc3C#N)CC2)c2c(-c3ccccc3)csc2n1	12µM*	-3	13µM*	-28	0%	?
Cc1ccc(OCC(=O)N/N=C/C=C/c2ccco2)cc1C	1%	-4	?	?	1%	?
CCOC(=O)c1cccc(NC(=O)c2ccc3nc(C(C)C)oc3c2)c1	.	.	?	.	3%	?
CC1(C)CC(NC(=O)c2ccccc2F)CC(C)(C)N1	7%	-17	-2%	4	1%	7%
CCNC(=O)CSc1nc2ccccc2c(=O)n1-c1cccc(OC)c1	27%	-6	-8%	-17	1%	0%
Cn1cc(Br)c(C(=O)NNC(=O)c2ccc(Cl)cc2)n1	?	9	-3%	-6	3%	-18%
Cc1ccc(Cl)cc1NC(=S)N(CCCN1CCOCC1)Cc1ccccn1	4%	-15	-1%	-12	3%	-1%
CCOC(=O)N1CCN(c2ccc(S(=O)(=O)N(Cc3ccccc3)Cc3ccccc3)cn2)CC1	?	-5	13µM*	-17	6%	13µM*
Cc1cc(C)c(NC(=O)CSc2nnc(CNC(=O)c3ccco3)o2)c(C)c1	16%	-18	15%	-8	0%	-3%
COc1ccc(OC)c(CNC(=O)c2ccc3nc(C(C)C)oc3c2)c1	.	.	23µM*	.	1%	?
O=C(CN1C(=O)S/C(=C\c2ccc(O)cc2)C1=O)c1ccccc1	17%	-25	?	-77*	.	?
CSc1cccc(NC(=O)C2CCN(C(=O)c3ccccc3C)CC2)c1	-20%	-21	21µM*	?	0%	18µM*
CCOc1ccc(/C=N/Nc2nc(C)cs2)c(O)c1	?	5	?	-10	.	10µM*
CN1C/C(=C\c2ccc(N3CCOCC3)cc2)C(=O)/C(=C/c2ccc(N3CCOCC3)cc2)C1	?	-5	21µM*	-103*	3%	?
COc1ccc(C2/C=C\CN(C(=O)C3CCCC3)[C@H](Cc3ccccc3)C(=O)N2Cc2ccc(F)cc2)cc1 (some centres undefined)	-24%	23	?	-22	1%	23µM*
CN(C)S(=O)(=O)c1ccc(C(=O)Nc2nnc(SCc3cccc(F)c3)s2)cc1	-16%	-14	-5%	-6	-3%	-15%
CCCCC(=O)NC(=S)NNC(=O)CCc1ccccc1	0%	-4	21µM*	174	4%	21µM*
COc1cc(NC(=O)c2ccc(=O)[nH]n2)cc(OC)c1OC	?	11	-2%	13	.	17%
Cc1ccc(N(C)S(=O)(=O)c2ccc3c(c2)CCC(=O)N3)cc1C	.	.	.	.	-3%	.
O=C(O)c1ccc(Cl)c(Cl)c1	.	.	.	.	8%	.
CCC[C@@H]1C[C@@H](C(=O)N[C@@H]([C@H]2O[C@H](SC)[C@H](OP(=O)(O)O)[C@@H](O)[C@H]2O)[C@H](C)Cl)N(C)C1	.	.	-4%	.	.	-5%
Cc1ccc(C(=O)Nc2ccc(F)cc2)cc1S(=O)(=O)N1CCOCC1	.	.	?	.	0%	?
O=C(C1CC1)N1CCc2cc(Br)cc(S(=O)(=O)Nc3ccc(F)c(F)c3)c21	.	.	23µM*	.	9%	23µM*
Brc1ccc(OCc2ccccc2)c(CNCc2ccncc2)c1	?	-5	?	-59*	7%	16µM*
CC(C)(C)c1ccc(/C=C2\Oc3cc(O)ccc3C2=O)cc1	?	-7	?	-74*	.	21µM*
SMILES	ELG1 DNA repair	Giardia killer	TDP1 cell noCPT	IL-1B inflam inh	TDP1 block	DT40 TDP1 CPT
O=C(NNS(=O)(=O)c1ccc(F)cc1F)C1Cc2c(ccc3ccccc23)O1 (centres undefined)	-5%	-1	18µM*	39	8%	18µM*
Cc1nc2c(-c3ccc(F)cc3)c(C)nn2c(C)c1CCC(=O)N1CCC(Cc2ccccc2)CC1	-20%	-21	23µM*	-11	-6%	?
COc1ccc(C)cc1NC(=O)Cn1c(=O)ccc2cc(S(=O)(=O)N3CCC(C)CC3)ccc21	.	.	?	.	3%	?
COc1cccc(N2CCN(S(=O)(=O)c3c(C)[nH]c(C)c3C(=O)N3CCCCC3)CC2)c1	-9%	36	-51%	-14	4%	-27%
CCN(CC)S(=O)(=O)c1ccc(NC2c3ccccc3C(=O)N2Cc2ccc3c(c2)OCO3)cc1 (centres undefined)	?	6	?	-16	3%	16µM*
O=C(Cn1c(=O)n(-c2ccccc2)c(=O)c2sc3ccccc3c21)N1CCCC1	.	.	-12%	.	4%	-24%
CCOC(=O)C1=C(C)N=C2c3ccccc3C(=O)C2C1c1ccc(Cl)cc1 (centres undefined)	21µM*	-2	?	-52*	12%	?
CCNC(=O)C1CCN(S(=O)(=O)c2ccc(F)cc2)CC1	1%	-14	18µM*	2	2%	?
O=C(CSc1nnnn1-c1ccccc1)NC(=O)Cc1ccccc1	-1%	3	6%	8	1%	1%
Cc1cccc(Cn2c(COc3ccc(Cl)cc3)nc3ccccc32)c1	.	.	16µM*	.	.	23µM*
Cc1nc2ccc(S(=O)(=O)Nc3ccccc3C)cc2s1	?	13	18µM*	12	4%	?
Cc1cc(C)c(C(=O)COC(=O)c2cccc(S(=O)(=O)NCc3ccccc3)c2)cc1C	?	0	16µM*	23	0%	?
COCCNC(=O)C1CCCN(C(=O)c2sccc2C)CC1 (centres undefined)	.	.	-4%	28	.	0%
CC(=O)c1ccc(N2CCN(c3ccc(C(F)(F)F)cn3)CC2)cc1	-4%	1	?	-4	3%	-19%
COC(=O)c1c(C)oc2ccc(NS(=O)(=O)c3cc(OC)ccc3OC)cc12	?	-20	10µM*	8	7%	10µM*
